# According to the supplement of paper PMC8728848:
# Only a selection was taken, and the strongest signals are over-represented in it overall.
# Experiments:
# Experiment in all cases: glycan array binding signal (z-score within array); higher = stronger binding
# Settings in all cases: glycan notation: IUPAC condensed, linker removed
# [1] = molecular target: Gal(b1-4)GlcNAc(b1-3)Gal(b1-4)GlcNAc(b1-3)[Gal(b1-4)GlcNAc(b1-3)Gal(b1-4)GlcNAc(b1-6)]GalNAc
# Procedure, shortened: (§1)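 Glycan array data came from 3228 arrays in the Consortium for Functional Glycomics database, and only arrays with an available protein sequence were kept. Glycan names were put into IUPAC-condensed notation, and columns mapping to the same glycan were averaged. The binding signal is a within-array Z-score, averaged across arrays of one protein sequence run at different concentrations or buffers and across linkers. A negative Z-score can be read as non-binding.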
# GalNAc(b1-3)GlcNAc = molecular target: GalNAc(b1-3)GlcNAc
# Procedure, shortened: as §1
# GalNAc(b1-4)GlcNAc = molecular target: GalNAc(b1-4)GlcNAc
# Procedure, shortened: as §1
# [2] = molecular target: GalNAc(b1-4)GlcNAc(b1-2)Man
# Procedure, shortened: as §1
# [3] = molecular target: GlcNAc(a1-4)Gal(b1-4)GlcNAc(b1-3)Gal(b1-4)GlcNAc(b1-3)Gal(b1-4)GlcNAc
# Procedure, shortened: as §1
# [4] = molecular target: GlcNAc(a1-6)Gal(b1-4)GlcNAc
# Procedure, shortened: as §1
# [5] = molecular target: GlcNAc(b1-3)Gal(b1-4)GlcNAc(b1-2)[GlcNAc(b1-3)Gal(b1-4)GlcNAc(b1-6)]Man(a1-6)[GlcNAc(b1-3)Gal(b1-4)GlcNAc(b1-2)Man(a1-3)]Man(b1-4)GlcNAc(b1-4)GlcNAc
# Procedure, shortened: as §1
# [6] = molecular target: GlcNAc(b1-3)Gal(b1-4)GlcNAc(b1-3)Gal(b1-4)GlcNAc(b1-2)Man(a1-3)[GlcNAc(b1-3)Gal(b1-4)GlcNAc(b1-3)Gal(b1-4)GlcNAc(b1-2)Man(a1-6)]Man(b1-4)GlcNAc(b1-4)[Fuc(a1-6)]GlcNAc
# Procedure, shortened: as §1
# [7] = molecular target: GlcNAc(b1-4)Gal(b1-4)GlcNAc
# Procedure, shortened: as §1
# GlcNAc(b1-4)GlcNAc = molecular target: GlcNAc(b1-4)GlcNAc
# Procedure, shortened: as §1
# [8] = molecular target: GlcNAc(b1-4)GlcNAc(b1-4)GlcNAc(b1-4)GlcNAc(b1-4)GlcNAc
# Procedure, shortened: as §1
# [9] = molecular target: Neu5Ac(a2-3)Gal(b1-3)GalNAc(b1-4)[Neu5Ac(a2-3)]Gal(b1-4)Glc
# Procedure, shortened: as §1
# [10] = molecular target: Neu5Ac(a2-3)Gal(b1-3)[Fuc(a1-4)]GlcNAc(b1-3)Gal(b1-3)[Fuc(a1-4)]GlcNAc
# Procedure, shortened: as §1
# [11] = molecular target: Neu5Ac(a2-3)Gal(b1-4)GlcNAc(b1-2)Man(a1-3)[Neu5Ac(a2-3)Gal(b1-4)GlcNAc(b1-2)Man(a1-6)]Man(b1-4)GlcNAc(b1-4)[Fuc(a1-6)]GlcNAc
# Procedure, shortened: as §1
# [12] = molecular target: Neu5Ac(a2-3)Gal(b1-4)GlcNAc6S
# Procedure, shortened: as §1
# [13] = molecular target: Neu5Ac(a2-3)[GalNAc(b1-4)]Gal(b1-4)GlcNAc
# Procedure, shortened: as §1
# Neu5Ac(a2-6)Gal(b1-4)Glc = molecular target: Neu5Ac(a2-6)Gal(b1-4)Glc
# Procedure, shortened: as §1
# [14] = molecular target: Neu5Ac(a2-6)Gal(b1-4)GlcNAc
# Procedure, shortened: as §1
# [15] = molecular target: Neu5Ac(a2-6)Gal(b1-4)GlcNAc(b1-2)Man(a1-3)[GlcNAc(b1-2)Man(a1-6)]Man(b1-4)GlcNAc(b1-4)GlcNAc
# Procedure, shortened: as §1
# [16] = molecular target: Neu5Ac(a2-6)Gal(b1-4)GlcNAc(b1-2)Man(a1-3)[Neu5Ac(a2-6)Gal(b1-4)GlcNAc(b1-2)Man(a1-6)]Man(b1-4)GlcNAc(b1-4)[Fuc(a1-6)]GlcNAc
# Procedure, shortened: as §1
# [17] = molecular target: Neu5Ac(a2-6)Gal(b1-4)GlcNAc(b1-2)[Neu5Ac(a2-6)Gal(b1-4)GlcNAc(b1-4)]Man(a1-3)[GlcNAc(b1-4)][Neu5Ac(a2-6)Gal(b1-4)GlcNAc(b1-2)[Neu5Ac(a2-6)Gal(b1-4)GlcNAc(b1-6)]Man(a1-6)]Man(b1-4)GlcNAc(b1-4)GlcNAc
# Procedure, shortened: as §1
# [18] = molecular target: Neu5Ac(a2-6)Gal(b1-4)GlcNAc(b1-3)[Neu5Ac(a2-6)Gal(b1-4)GlcNAc(b1-6)]GalNAc
# Procedure, shortened: as §1
# [19] = molecular target: Neu5Ac(a2-6)Gal(b1-4)GlcNAc6S
# Procedure, shortened: as §1
# [20] = molecular target: Neu5Ac(a2-6)GlcNAc(b1-4)GlcNAc(b1-4)GlcNAc
# Procedure, shortened: as §1
# [21] = molecular target: Neu5Ac(a2-8)Neu5Ac(a2-3)Gal(b1-3)GalNAc(b1-4)[Neu5Ac(a2-8)Neu5Ac(a2-3)]Gal(b1-4)Glc
# Procedure, shortened: as §1
# Neu5Gc(a2-6)GalNAc = molecular target: Neu5Gc(a2-6)GalNAc
# Procedure, shortened: as §1
binder,measurement,setting,value
AT1G15820(NC) (Arabidopsis thaliana) (protein) MAMAVSGAVLSGLGSSFLTGGKRGATALASGVGDAIAPFSFGSLLGTQLLLMGWVESKRWVDFFNPDSQSVEWATPWSKTAENFANYTGDQGYPGGRFFDPLGLAGKNRDGVYEPDFEKLERLKLAEIKHSRLAMVAMLIFYFEAGQGKTPLGALGL,glycan array binding signal (z-score),[1],4.39
same,glycan array binding signal (z-score),GalNAc(b1-3)GlcNAc,-0.221
same,glycan array binding signal (z-score),GalNAc(b1-4)GlcNAc,7.2
same,glycan array binding signal (z-score),[2],-0.306
same,glycan array binding signal (z-score),[3],-0.156
same,glycan array binding signal (z-score),[4],-0.626
same,glycan array binding signal (z-score),[5],0.582
same,glycan array binding signal (z-score),[6],2.99
same,glycan array binding signal (z-score),[7],0.405
same,glycan array binding signal (z-score),GlcNAc(b1-4)GlcNAc,-0.216
same,glycan array binding signal (z-score),[8],4.7
same,glycan array binding signal (z-score),[9],-0.581
same,glycan array binding signal (z-score),[10],-0.555
same,glycan array binding signal (z-score),[11],-0.329
same,glycan array binding signal (z-score),[12],-0.18
same,glycan array binding signal (z-score),[13],-0.475
same,glycan array binding signal (z-score),Neu5Ac(a2-6)Gal(b1-4)Glc,-0.637
same,glycan array binding signal (z-score),[14],-0.363
same,glycan array binding signal (z-score),[15],-0.052
same,glycan array binding signal (z-score),[16],0.316
same,glycan array binding signal (z-score),[17],-0.4
same,glycan array binding signal (z-score),[18],-0.424
same,glycan array binding signal (z-score),[19],-0.322
same,glycan array binding signal (z-score),[20],-0.481
same,glycan array binding signal (z-score),[21],5.08
same,glycan array binding signal (z-score),Neu5Gc(a2-6)GalNAc,-0.493
